fixLJ activator: increases Burkholderia fixLJ two-component signaling; B. multivorans fixK-promoter GFP reporter, 18 h; stronger effect = higher value; z-score (test concentration not listed); 29,000 compounds, 0.3% hits;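 active means replicate mean overnight rise in green fluorescent reporter signal, 3 or more SD over negative controls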
* = called active by the depositor. Many of the other results were omitted from the sample, so hits are more common in it than they were.

SMILES	fixLJ activator
CN1C(C(=O)c2ccccc2)=C(NC(=O)c2ccc(F)cc2)c2ccccc2S1(=O)=O	7.5*
O=C(C=Cc1cc(CO)cs1)NCc1cn2ccccc2n1	-2.2
NS(=O)(=O)CCCC(=O)N1CCCC(CNC(=O)c2cc(F)ccc2F)C1 (stereo not given)	-0.66
CC(=O)NC1CCN(Cc2nc(-c3cccc(Cl)c3)oc2C)CC1	-0.36
CN(Cc1ccccc1)C(=O)CSc1c2c(nc3ccc(Cl)cc13)CCCC2	0.91
COc1ccccc1-c1nc(S(=O)(=O)c2ccc(Cl)cc2)c(N2CCCCCC2)o1	-0.45
COc1ccc2c(c1)CC(c1n[nH]c(Cc3cccs3)n1)CO2 (stereo not given)	-0.04
CSCCCNC(=O)c1ccc(N2CC(=O)NC2=O)cc1	0.55
COc1ccccc1Nc1nc2ccc(Cl)cc2nc1-n1nc(C)cc1C	3.2*
CN1CCN(C(=O)Cn2ncc3c4ccccc4n(Cc4ccc(F)cc4)c3c2=O)CC1	-1.7
CC(C)C1CN(CCc2cn[nH]c2)CCC(=O)N1Cc1ccc(F)cc1 (stereo not given)	0.6
CCc1ccc(OCC(=O)Nc2c(C(=O)c3ccccc3)oc3ccccc23)cc1	-1.9
Cc1cc(C)cc(NC(=O)CSc2oc(-c3ccco3)nc2S(=O)(=O)c2ccccc2)c1	-1.5
O=C(Cn1ncc2c3ccccc3n(Cc3ccccc3)c2c1=O)NCc1cccs1	-0.73
CCOc1ccc(OCC)c(S(=O)(=O)N2CCN(c3cccc(C)c3C)CC2)c1	3.4*
O=C(NCCO)c1ccc(S(=O)(=O)N2CCCCCCC2)cc1	-2
COCCCN1CC2COC[C@]2(C(=O)NCc2ccccc2-n2cccn2)C1 (stereo not given in full)	-0.95
O=C(c1ccc(-n2cnnc2)cc1)N1CCC2(CCNCC2)CC1	-0.24
Cn1ncc2c(NCCC3CCOC3)nc(C3CCCC3)nc21 (stereo not given)	0.66
O=C1CCCCN1CCC(=O)N(CCCO)Cc1cccc2ccccc12	-0.71
O=C(Cn1ncc2c3ccccc3n(Cc3ccc(F)cc3)c2c1=O)NCc1cccs1	-0.7
COc1ccc(NC(=O)c2cc(-c3ccc4c(c3)OCO4)on2)c(OC)c1	-0.07
CCc1ccc(C2Sc3ccccc3NC3=C2C(=O)c2ccccc23)cc1 (stereo not given)	3.3*
Cc1ccc(C)c(Cn2c3ccccc3c3cnn(CC(=O)NCCC4=CCCCC4)c(=O)c32)c1	-0.36
Nc1c(C(=O)Nc2ccccc2Br)sc2nc(-c3cccs3)ccc12	-4.1
SMILES	fixLJ activator
O=c1oc2cc(O)ccc2cc1-c1nnc(Nc2ccccc2F)s1	23*
Cc1ccc(NC(CNS(=O)(=O)c2ccc(Cl)cc2)c2ccccc2)cc1 (stereo not given)	-0.49
Cc1ccc(NC(=O)c2ccccc2Br)c(C(=O)c2ccccc2)c1	0.54
Cc1cc(NC(=O)c2csc(C(C)C)n2)ccc1N1CCCC1=O	-0.08
CC(=O)N1CCc2c(nc(C)nc2N2CCC(O)(CN(C)C)CC2)C1	-1.9
Cc1cccc2[nH]c(CCNC(=O)C=Cc3cnc(N(C)C)nc3)nc12	0.31
Cc1ccc(F)cc1NC(=O)CNC(=O)c1cc(C(C)C)nn1C	-0.21
CN(C)c1ccc(CC(=O)NC(c2cnn(C)c2)C2CC(O)C2)cc1 (stereo not given)	-1
O=C(Cc1ccccc1)Nc1c(C(=O)c2ccccc2)oc2ccccc12	3.1*
COc1ccc(CNC(=O)Cn2ncc3c4ccccc4n(Cc4cccc(Cl)c4)c3c2=O)cc1	24*
Cc1ccc2nc(-c3c[nH]c4ccccc34)c(Nc3ccccc3C)n2c1	-0.83
O=C(C1CCCC1)N1CCC(Nc2cnc3ccccc3n2)CC1	0.52
Nc1c(C(=O)Nc2ccc(Cl)cc2F)sc2nc(-c3cccs3)ccc12	8.7*
CCCCC(=O)OC1=C(C(=O)c2ccccc2)N(C)S(=O)(=O)c2ccccc21	2.3
CCOc1ccc(-n2c(=O)c3c(C)c(C)sc3n(CC(=O)c3ccccc3)c2=O)cc1	3.2*
COC(=O)CN1C(C(=O)c2ccccc2)=C(OC(=O)c2ccc(F)cc2)c2ccccc2S1(=O)=O	1.6
CC(CCc1ccccc1)NC(=O)Cn1ncc2c3ccccc3n(Cc3ccccc3F)c2c1=O (stereo not given)	-1.8
O=C(Cn1ncc2c3ccccc3n(Cc3ccc(Cl)cc3)c2c1=O)N1CCCCCC1	6.4*
O=C(Cn1ncc2c3ccccc3n(Cc3cccc(Cl)c3)c2c1=O)NCCC1=CCCCC1	13*
CCC(=O)N1CCc2cc(Br)cc(S(=O)(=O)CCC(=O)Nc3cccc(C)c3C)c21	3.4*
COC(=O)c1ccc(NC(=O)CN(CCc2ccccc2)S(=O)(=O)c2ccc(OC)cc2)cc1	3
COc1ccc(NC(=O)CSc2oc(-c3cccs3)nc2S(=O)(=O)c2ccc(C)cc2)c(OC)c1	-1.3
COCCNC(=O)CCn1c(=O)c2cc(OC)c(OC)cc2n(CC(=O)Nc2ccccc2C)c1=O	0.19
Cc1ccc(-c2cnn(CC(=O)O)c2)c(-n2nc(C)cc2C)c1	-1.4
O=C(NCc1cccc(Cl)c1)c1ccc2c(Cl)c3c(nc2c1)CCCC3	0.43
SMILES	fixLJ activator
CN(c1ccc(C(=O)NCc2noc(-c3cccs3)n2)cc1)S(C)(=O)=O	-0.06
CCCc1noc(C2CCC(=O)N(Cc3ccccc3OC)C2)n1 (stereo not given)	-1.7
Cc1ccc(S(=O)(=O)c2nc(-c3ccccc3Cl)oc2N2CCCCCC2)cc1	1.1
COC(=O)CCCC(=O)N1CCC(Oc2cccc(F)c2)CC1	-1.8
Cc1cc(C)nc(SC(C)C(=O)N2CCC(c3ccn[nH]3)CC2)n1 (stereo not given)	-1.1
COc1ccc(Nc2cc(C(=O)NCCCN(C)C3CCCCC3)c3ccccc3n2)cc1	-1.1
Cc1nc(C(=O)N2CCCN(Cc3noc(C4CC4)n3)CC2)cs1	-0.33
Cc1c2cnn(CC(=O)NCc3ccccc3)c(=O)c2c(C)n1Cc1cccc(Cl)c1	0.25
COc1ccccc1NC(=O)CSc1oc(-c2cccs2)nc1S(=O)(=O)c1ccc(Br)cc1	-1.6

Assay outcomes as filed in PubChem.
